# Sampled rows, rich in hits. Any-hit rate of the full collection: about 1.8%.
# GSTO1 counter: inhibitors of recombinant GSTO1, primary screen, counter-screen for RBBP9 inhibitor project, biochemical, fluorescence polarization; Glutathione S-transferase omega-1 (Homo sapiens), P78417; activity-based probe fluorescence polarization; inhibition, % at 5.96 µM; 300,000 compounds, 1.1% hits; AID 1974, 2009;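 active means inhibition above the campaign mean inhibition plus 3 SD, cut at about 35% in these data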
# Fam108B inh: mouse Fam108B serine hydrolase inhibitors, primary screen, counter-screen for RBBP9 inhibitor project, biochemical, fluorescence polarization; recombinant Fam108B, FP-Rh probe fluorescence polarization; 300,000 compounds, 0.33% hits; inhibition, % at 9.51 µM;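 active means inhibition above the screen mean inhibition plus 3 SD, computed separately per campaign, cut at about 18% in these data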;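 further: inhibitors lower polarization as less probe binds the enzyme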
# PAD4 FP inh: human PAD4 inhibitors, primary screen, biochemical, fluorescence polarization, 1536-well format. Protein-arginine deiminase type-4 (Homo sapiens), Q9UM07. recombinant PAD4, RCA probe fluorescence polarization. inhibition, % at 6.36 µM. 330,000 compounds, 0.41% hits. AID 485272, 2010;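 active means percent inhibition above a cutoff equal to the mean of all tested compounds plus 3 SD, cut at about 15% in these data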
# LYPLA2 inh: LYPLA2 inhibitors, primary screen, counter-screen for PME1 inhibitor project, biochemical, fluorescence polarization, FP-Rh probe ABPP; Acyl-protein thioesterase 2 (Homo sapiens), O95372; recombinant LYPLA2; inhibition, % at 5.9 µM; 320,000 compounds, 0.38% hits; AID 2177, 2009;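 active means inhibition above the screen-wide mean plus 3 SD, limit set per campaign, cut at about 26% in these data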
# LYPLA1 inh: LYPLA1 inhibitors, primary screen, counter-screen for PME1 inhibitor project, biochemical, fluorescence polarization, FP-Rh probe ABPP; recombinant LYPLA1; inhibition, % at 5.9 µM; 320,000 compounds, 0.16% hits; AID 2174, 2009;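 active means inhibition above the mean of all tested compounds plus 3 SD, set per campaign, cut at about 14% in these data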;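 further: inhibitors block serine hydrolase probe labeling of LYPLA1 so polarization falls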
# PME-1 inh: PME-1 inhibitors via competitive probe labeling, primary screen, biochemical, fluorescence polarization, FP-Rh probe, HTS; Protein phosphatase methylesterase 1 (Homo sapiens), Q9Y570; recombinant PME-1; inhibition, % at 5.9 µM; 320,000 compounds, 0.53% hits;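 active means inhibition above the campaign mean of all compounds plus 3 SD, cut at about 26% in these data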;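 further: competitive labeling of PME-1 active site by serine hydrolase directed probe; inhibitors block probe labeling so polarization falls and inhibition rises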
# Target sequence (Q9Y570 whole entry, looked up): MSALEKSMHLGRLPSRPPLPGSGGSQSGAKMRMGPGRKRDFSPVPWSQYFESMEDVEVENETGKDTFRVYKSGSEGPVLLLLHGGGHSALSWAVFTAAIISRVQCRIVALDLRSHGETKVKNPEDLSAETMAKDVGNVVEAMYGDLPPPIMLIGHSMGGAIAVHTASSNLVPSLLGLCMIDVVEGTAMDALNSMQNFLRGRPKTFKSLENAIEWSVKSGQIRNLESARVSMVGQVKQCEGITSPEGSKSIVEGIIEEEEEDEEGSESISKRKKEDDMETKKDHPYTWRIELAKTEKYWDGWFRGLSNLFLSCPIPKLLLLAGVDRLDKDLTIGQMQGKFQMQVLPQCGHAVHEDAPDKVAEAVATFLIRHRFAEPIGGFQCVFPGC
# LYPLA2 confirm: LYPLA2 inhibitors, retest, confirmation, counter-screen for PME1 inhibitor project, biochemical, fluorescence polarization, FP-Rh probe ABPP; recombinant LYPLA2; inhibition, % at 5.9 µM; shares compounds with LYPLA2 inh; 1,100 compounds, 72% hits;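 active means mean inhibition across replicates above the hit cutoff set in the primary screen, cut at about 26% in these data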;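 further: blocked labeling of the enzyme by serine hydrolase FP-Rh probe lowers polarization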
# LYPLA2 gel ABPP: LYPLA2 inhibitors in proteome, late-stage follow-up, gel-based competitive ABPP, fluorescence, assay provider; shares compounds with LYPLA2 inh; rhLYPLA2 in mouse brain proteome, gel ABPP FP-Rh; inhibition, % at 20 µM; 150 compounds, 30% hits;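 active means inhibition of LYPLA2 enzyme probe labeling above about 50%, limit read from the data; inactive means inhibition below that limit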;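 further: loss of FP-Rh probe labeling of the LYPLA2 gel band measured as band density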
# A number is an active result; – = inactive; · = no result shown.
SMILES,GSTO1 counter,Fam108B inh,PAD4 FP inh,LYPLA2 inh,LYPLA1 inh,PME-1 inh,LYPLA2 confirm,others
O=C(CCCN1CCC(O)(c2cccc(C(F)(F)F)c2)CC1)c1ccc(F)cc1,–,–,–,71.8,–,–,68.3,
CC(=O)c1ccc(N2CCN(C(=O)/C=C/c3ccc4ccccc4n3)CC2)cc1,–,–,–,33,–,–,39,
COc1ccccc1Oc1ccc2c(c1)C(=O)N(c1cccc(O)c1)C2=O,–,–,–,51,–,–,51,LYPLA2 gel ABPP=–
CC1(C)C(CSc2nc3ccccc3[nH]2)C1(Cl)Cl (centres undefined),–,–,–,–,–,–,·,
Cc1cc(C)c(OCC(=O)Nc2ccc(N3CCOCC3)cc2)c(Br)c1,–,–,–,27.8,–,–,–,
CC1CCCC(C)N1C(=O)COC(=O)CCC1CCCC1 (centres undefined),–,–,–,36,–,–,–,
CCCCOc1ccc(OC(=O)Nc2cc(Cl)ccc2OC)cc1,–,–,–,–,–,–,·,
CCOC(=O)c1nnc2c(Br)c(-c3ccccc3)nn2c1C,–,–,–,–,–,–,·,
NC1=NC(=Nc2cccc(S(N)(=O)=O)c2)c2ccccc21,–,–,–,–,–,–,·,
O=C(/C=C/c1ccco1)N1CCN(C/C=C/c2ccccc2)CC1,–,–,–,27.0,–,–,–,
COc1ccc(N2CCN(CCCNC(=O)c3cc4sccc4n3C)CC2)cc1,–,–,–,33,–,–,32,
Cc1nn(-c2ccc(F)cc2)c2sc(C(=O)OC3CCOC3=O)cc12 (centres undefined),–,–,–,35.0,–,–,28.1,
O=C(CN1C(=O)NC2(CCCc3ccccc32)C1=O)N1CCN(c2cccc(C(F)(F)F)c2)CC1 (centres undefined),·,·,–,–,–,–,·,
CCOC(=O)c1sc(/N=C/N(C)C)nc1C,–,–,–,31.6,–,–,–,
CC(C)C(NC(=O)c1ccccc1NC(=O)c1ccccc1)C(=O)NCCCn1ccnc1 (centres undefined),–,–,–,29,–,–,–,
O=C(C1CCN(c2nnc(-n3cccc3)s2)CC1)N1CCN(Cc2ccc3c(c2)OCO3)CC1,–,–,–,34,–,–,46,
N#CC(C(=O)O)=C1CCCC1,–,–,–,–,–,–,·,
CCn1c(=O)c(C(=O)CN2CCN(Cc3ccc4c(c3)OCO4)CC2)c(N)n(Cc2ccccc2)c1=O,–,–,–,26,–,–,–,
CCCOc1ccc(C(=O)NNC(=S)NC(=O)c2ccccc2[N+](=O)[O-])cc1,–,–,–,26.9,–,–,29.0,
O=C(CCSCc1cccc(Cl)c1)NCCc1ccc(Cl)cc1,–,–,–,–,–,–,·,
COc1cc(/C=C(/C#N)c2ccc(F)cc2)ccc1Oc1ccc([N+](=O)[O-])cn1,–,–,–,46.5,–,–,51.2,LYPLA2 gel ABPP=–
O=C(CNC(=O)c1cccs1)Nc1ccc(N2CCOCC2)cc1,·,·,–,–,–,–,·,

# Source: PubChem BioAssay (The Scripps Research Institute Molecular Screening Center)
